Hits are enriched below; roughly 1.5% of the tested compounds scored in any of these assays.
CtBP-E1A inh = qHTS Assay for Inhibitors of the CtBP/E1A Interaction. AlphaScreen GST-E1A/His-CtBP binding, 1536-well; hits give low values. activity change, % (test concentration not listed). 340,000 tested, 0.49% active; in the data active means activity change below about -65%; inconclusive means mostly about -30% to -63%
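GST-E1A and His-tagged CtBP (125 nM each as 5X stock) were preincubated with pin-transferred compound for 2 h at 37 °C in the dark, then glutathione donor and nickel acceptor beads were added for 1 h before AlphaScreen reading.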
Six1-Eya2 blk = qHTS Assay for Inhibitors of the Six1/Eya2 Interaction; AlphaScreen GST-Six1/His-Eya2 binding, biochemical; hits give low values; activity change, % (no concentration beside the values); 360,000 tested, 0.56% active; in the data active means activity change below about -65%; inconclusive means mostly about -30% to -63%
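Six1/Eya2 binding was read as AlphaScreen signal after compounds were pinned into GST-Six1 plus His-tagged Eya2 (5X stock 250/500 nM) in pH 8.0 Tris/NaCl/TCEP buffer, beads added, then incubated 1 h, 37 C, dark.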
TrxR1 inh = qHTS Assay for Inhibitors of Mammalian Selenoprotein Thioredoxin Reductase 1 (TrxR1): qHTS. recombinant rTrxR1, NADPH fluorescence consumption, selenite substrate. Potency, µM (highest dose often 114 µM), hits mostly inhibitors. 390,000 tested, 1% active. AID 588453, 2011; further: nearly all actives have a fitted effect of over 65% in size
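Rat TrxR1 (90 nM in the dispensed reagent) was pre-reduced with 400 uM NADPH for 5 min at room temperature, then incubated with compound for 15 min. After 400 uM selenite was added, NADPH fluorescence (Ex 340/Em 450 nm) was followed for 8 min.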
GALK inh = qHTS Assay for Inhibitors of Human Galactokinase (GALK); AID 1868, 2009; Potency, µM (top dose mostly 57.5 µM), most hits filed as inhibitors; 270,000 tested, 0.007% active; P51570; Purified GALK, Kinase-Glo residual ATP luminescence
Target sequence (P51570 whole entry, looked up): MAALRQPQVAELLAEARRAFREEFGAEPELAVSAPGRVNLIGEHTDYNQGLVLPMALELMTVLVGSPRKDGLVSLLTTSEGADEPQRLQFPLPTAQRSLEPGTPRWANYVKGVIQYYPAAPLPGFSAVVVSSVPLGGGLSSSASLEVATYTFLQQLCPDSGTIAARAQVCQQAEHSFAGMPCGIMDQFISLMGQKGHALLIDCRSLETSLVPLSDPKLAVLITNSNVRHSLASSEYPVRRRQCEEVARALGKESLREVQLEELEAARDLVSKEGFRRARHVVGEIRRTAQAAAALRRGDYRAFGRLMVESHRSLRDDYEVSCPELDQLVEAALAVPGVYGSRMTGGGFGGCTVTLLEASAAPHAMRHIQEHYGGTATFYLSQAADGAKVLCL
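Kinase-Glo Plus luminescence measured ATP left after a 1 h room-temperature reaction. The reaction used 5 nM GALK, 100 uM galactose and 35 uM ATP at pH 8.0 (20 mM HEPES, 5 mM MgCl2, 60 mM NaCl, 1 mM DTT, 0.01% BSA).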
TrxR1 substrate = qHTS Assay for Substrates of Mammalian Selenoprotein Thioredoxin Reductase 1 (TrxR1): qHTS | Thioredoxin reductase 1, cytoplasmic (Rattus norvegicus), O89049 | purified TrxR1 substrate turnover, NADPH consumption readout | Potency, µM (top dose mostly 114 µM) | 390,000 tested, 0.01% active; further: nearly all actives have a fitted effect of over 50% in size
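Rat TrxR1, dispensed at 90 nM, was prereduced with 400 uM NADPH (final) for 5 min at ~22 deg C, then incubated with compound 15 min before 400 uM selenite. A first-read NADPH fluorescence drop versus no-compound background flagged substrates.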
Eya2 inh = qHTS Assay for Inhibitors of the Phosphatase Activity of Eya2 | recombinant Eya2, OMFP fluorescence dephosphorylation (OMFP is methylfluorescein phosphate) | Potency, µM (titrated, usually from 76.9 µM), actives largely listed as inhibitors | 330,000 tested, 0.006% active
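Eya2 (0.2 uM) preincubated 10 min at ambient with compound, then OMFP substrate added at 50 uM; 10 min reaction in 50 mM HEPES pH 7.5, 50 mM NaCl, 5 uM MgCl2, 0.05% BSA, 1 mM DTT. Fluorescence read at Ex 485/Em 525 nm.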
Numbers stand for hits. Unless noted, the call rests on the fitted dose curve; in most records, active means well fitted curve in the direction sought with a large enough effect; inconclusive means small, poorly fitted or top-dose-only effect, or another doubt; inactive means no such curve, though single readings can be large; an effect the other way counts as inactive or inconclusive.

CCOc1ccc(-c2nnc(SCC(=O)Nc3cccc(C#N)c3)o2)cc1 was read as TrxR1 inh 35µM and TrxR1 substrate inactive.
`CCC(CC)C(=O)Nc1ccc(-c2cn3cccnc3n2)cc1` gave Six1-Eya2 blk inactive, TrxR1 inh 79µM, GALK inh inactive, TrxR1 substrate inactive and Eya2 inh inactive.
NN/C(=C\[N+](=O)[O-])Nc1ccccc1 was read as CtBP-E1A inh inactive, Six1-Eya2 blk inactive, TrxR1 inh 16µM, GALK inh inactive, TrxR1 substrate inactive and Eya2 inh inactive.
For O=[N+]([O-])c1ccc(C(c2sc3nc(-c4ccco4)nn3c2O)N2CCN(Cc3ccccc3)CC2)cc1 (stereo not given) the results were TrxR1 inh inactive and TrxR1 substrate inactive.
COCCCNC(=O)C1CCN(Cc2cc3ccccc3n2Cc2cccc(C)c2)CC1 was read as TrxR1 inh inactive and TrxR1 substrate inactive.
O=C(c1ccccc1)c1ccc2nc(-c3ccco3)c(-c3ccco3)nc2c1 was read as CtBP-E1A inh inactive, Six1-Eya2 blk inconclusive, TrxR1 inh 2.82µM, GALK inh inactive, TrxR1 substrate inactive and Eya2 inh inactive.
O=C(Nc1ccc2oc(-c3cccnc3)nc2c1)c1ccc(Br)o1 was read as CtBP-E1A inh inactive, Six1-Eya2 blk inactive, TrxR1 inh 45µM, GALK inh inactive, TrxR1 substrate inactive and Eya2 inh inactive.
Screening Cc1ccc(C(=O)N/C(=C\c2ccc(-c3ccccc3[N+](=O)[O-])o2)C(=O)NCCN(C)C)cc1 returned CtBP-E1A inh inactive, Six1-Eya2 blk inactive, TrxR1 inh 14µM, GALK inh inactive, TrxR1 substrate inactive and Eya2 inh inactive.
Screening CC(=O)Oc1ccc2cc(-c3nc4c(s3)CCc3ccccc3-4)c(=O)oc2c1 returned TrxR1 inh inactive and TrxR1 substrate inactive.
For O=S(=O)(c1ccccc1C(F)(F)F)N1CCN(c2nc(-c3ccccc3)nc3ccccc23)CC1 the results were TrxR1 inh inactive and TrxR1 substrate inactive.
For CN1CCN(C(CNC(=O)C(=O)Nc2ccc(Cl)cc2)c2cccnc2)CC1 (stereo not given) the results were TrxR1 inh inactive and TrxR1 substrate inactive.
Screening COc1ccc(OC)c(NC(=O)c2nc(SCc3ccccc3F)ncc2Cl)c1 returned TrxR1 inh inconclusive and TrxR1 substrate inactive.
CCOC(=O)c1c(-c2ccc(C)o2)csc1NC(=S)NC(=O)N(C)C was read as CtBP-E1A inh inactive, Six1-Eya2 blk inactive, TrxR1 inh 11µM, GALK inh inactive, TrxR1 substrate inactive and Eya2 inh inactive.
For CCOc1ccc(NC(=S)NCc2ccc3[nH]c(C)cc3c2)cc1 the results were Six1-Eya2 blk -68, TrxR1 inh inactive, GALK inh inactive, TrxR1 substrate inactive and Eya2 inh inactive.
For COc1ccc(/C=C/C(=O)Oc2ccc(C)cc2)cc1 the results were CtBP-E1A inh -70, Six1-Eya2 blk inactive, TrxR1 inh inactive, GALK inh inactive, TrxR1 substrate inactive and Eya2 inh inconclusive.
For COc1cc2ccnc(C=NO)c2cc1OC the results were CtBP-E1A inh inactive and Six1-Eya2 blk -86.
Screening CCOC(=O)C1=C(C)N=c2s/c(=C\c3ccc(OCC(=O)O)cc3)c(=O)n2C1c1ccccc1 (stereo not given) returned CtBP-E1A inh inactive, Six1-Eya2 blk inactive, TrxR1 inh inactive, GALK inh inactive, TrxR1 substrate inactive and Eya2 inh inactive.
